cardiac RTF act = cardiac RTF calcium sensitization | activation, % at 7.2 µM | P19429+P45379 | AID 493008 | IANBD-labeled TnC RTF fluorescence at EC20 calcium; 0% EC20 calcium, 100% full calcium | 0.24% of 340,000 active;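 active means activation above the mean over all tested compounds plus 3 SD, cut at about 30% in these data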;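 further: rise in fluorescence read as greater calcium sensitivity of cardiac thin filaments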
RTF Ca sens inh = cardiac RTF calcium desensitization; IANBD-labeled cardiac RTF, Ca2+ fluorescence; AID 493244; 0.12% of 340,000 active; P19429+P45379; inhibition, % at 7.15 µM;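 active means inhibition above the mean inhibition of all tested compounds plus 3 SD, cut at about 17% in these data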;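 further: assay run at fixed EC70 calcium of 1.6 mM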
Myeloid diff 2 = myeloid differentiation induction; ER-HoxA9 myeloid progenitors, lysozyme-GFP differentiation, flow cytometry; calls only at 10 µM; 1% of 360,000 active;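 active means normalized GFP-positive differentiation at or above the plate's own cutoff, the solvent-only control mean plus 3 SD; inconclusive means no clear call, values can overlap the other calls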;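 further: cells exposed to compound for four days before flow analysis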
CRFR2-BP ag = CRF-BP/CRF-R2 complex agonism; HEK293 CRF-R2/CRF-BP, calcium dye fluorescence (FLIPR); percent of saturating CRF peptide response; AID 588473; 0.46% of 350,000 active; activation, % at 13.2 µM;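 active means activation of at least 50%, plus an integration ratio under a set limit after plate pattern correction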
CRFR2-BP antag = antagonists of CRF-binding protein/CRF-R2 receptor complex; HEK293 CRF-R2/CRF-BP, CRF-induced calcium fluorescence; inhibition, % at 11.8 µM; 0.59% of 350,000 active;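 active means inhibition of the ligand-induced calcium signal above about 50% at the single tested concentration, limit read from the data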
Myeloid diff = myeloid differentiation induction; shares compounds with Myeloid diff 2; AID 651706; calls only; ER-HoxA9 myeloid progenitors, GFP/Mac1 double-positive flow; 2% of 2,300 active;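 active means share of green or green-and-red cells above 9 and 9% in run 1 or 4 and 3% in run 2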
GFP autofluor = compound fluorescence in myeloid differentiation counter-screen; 7.4% of 2,300 active; ER-HoxA9 myeloid progenitors, no estrogen, GFP autofluorescence flow cytometry; vehicle wells 0%, positive control 100%; fluorescence response, % (test concentration not listed); shares compounds with Myeloid diff 2;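 active means over 5% cells positive for green fluorescent reporter, or over 2% positive for both it and APC stain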
Of the large screens only hits and unclear results are named; the others gave an inactive call (follow-up assays come after a bar, where shown). A selection: hits, their analogues and other compounds. The true share with any hit is near 2.2%.

CN(c1ccc(C(=O)N2CCCCC2)cc1)S(=O)(=O)c1ccccc1	none
CCN(CC(=O)Nc1ccccc1OC)CC(=O)Nc1ccccc1-c1ccccc1	none
O/C=c1\ccc2cccc3nc(C(F)(F)F)nc1c23	cardiac RTF act 124, CRFR2-BP ag 97 | Myeloid diff inactive | GFP autofluor inactive
C#CC[N+]1(CC#Cc2ccccc2)CCOCC1	none | Myeloid diff inactive | GFP autofluor inactive
COc1ccc(/C=C/C(=O)NCCC(=O)N2CCCN(C)CC2)cc1	none | Myeloid diff inactive | GFP autofluor inactive
CCC(=O)N(c1nnc(SCC(=O)Nc2ccccc2Cl)s1)C1CC1	none
CCCCN(C(=O)c1ccc([N+](=O)[O-])o1)c1c(N)n(CCCC)c(=O)[nH]c1=O	Myeloid diff 2 active | Myeloid diff inactive | GFP autofluor inactive
Cc1n[nH]c(C)c1N1C(=O)c2cccc3c(Br)ccc(c23)C1=O	none | Myeloid diff inactive | GFP autofluor inactive
CC(/C=N/NC(=O)c1cccnc1)=C\c1ccco1	none | Myeloid diff inactive | GFP autofluor inactive
O=C(C1CCCCN1S(=O)(=O)c1ccccc1)N1CCCCC1 (stereo not drawn)	Myeloid diff 2 active | Myeloid diff inactive | GFP autofluor inactive
CC(=O)c1cc2c(=O)c3cc(C)ccc3oc2nc1C	none
CC1=C(C(=O)N(C(C)C)C(C)C)CC(CC(=O)NCCc2ccccn2)C(=O)N1CCCN1CCCC1=O (stereo not drawn)	none (no result: cardiac RTF act, RTF Ca sens inh, CRFR2-BP ag, CRFR2-BP antag)
CCN(CC(=O)Nc1ccccc1C(F)(F)F)C(=O)CCc1c(C)[nH]c(=O)c(C#N)c1C	Myeloid diff 2 inconclusive
CC(=O)Nc1ccc(NC(=O)C2CCN(c3ccc(C(F)(F)F)cn3)CC2)cc1	none
O=S(=O)(NCc1ccccc1Br)c1cccs1	none | Myeloid diff inactive | GFP autofluor inactive
COCCN(CC(=O)Nc1cccc(C)c1C)C(=O)CN1C(=O)NC2(CCCCC2)C1=O	none
O=C(CCCn1c(=S)[nH]c2ccsc2c1=O)NC1CCCCC1	none
C/C(=N\NC(=O)c1ccc2c(c1)OCO2)c1ccc(NC(=O)CCCC(=O)O)cc1	none | Myeloid diff inactive | GFP autofluor inactive
COc1ccc2c(c1OC)CN1CCc3cc4c(cc3[C@@H]1[C@@H]2O)OCO4	Myeloid diff 2 active | Myeloid diff inactive | GFP autofluor inactive
CC12C(=O)N(CCC(=O)O)C(=O)C1C1C=CC2C1 (stereo not drawn)	Myeloid diff 2 active | Myeloid diff inactive | GFP autofluor inactive
CCOc1cc(C)c(C(C)C)cc1S(=O)(=O)N1CC(C)OC(C)C1 (stereo not drawn)	none
COc1cc(C(=O)Nc2ccc(C(F)(F)F)cc2)ccc1OCC(=O)N1CCOCC1	none
O=C(CCCN1C(=O)C(=Cc2ccc3c(c2)OCO3)SC1=S)Nc1ccc(C(=O)O)c(O)c1	none (no result: cardiac RTF act, RTF Ca sens inh, CRFR2-BP ag, CRFR2-BP antag) | Myeloid diff inactive | GFP autofluor inactive
C/C(=N\N(Cc1ccccc1)c1ccccc1)c1ccncc1	none
CCCC1=[N+](CC(C)=O)CCn2c(C)ccc21	none
COc1ccccc1-c1csc(C(O)c2ccc(F)c(F)c2)n1 (stereo not drawn)	none (no result: cardiac RTF act, RTF Ca sens inh, CRFR2-BP ag, CRFR2-BP antag)
CN=C1SC(CC(=O)Nc2cccc(C(F)(F)F)c2)C(=O)N1C (stereo not drawn)	none | Myeloid diff inactive | GFP autofluor inactive
CCn1nnnc1SCC(=O)N1CCCc2ccccc21	none | Myeloid diff inactive | GFP autofluor inactive
Cc1cccc(C)c1-n1c(C)nn(CC2CC2)c1=O	none
CC(Oc1ccc(Cl)cc1Cl)C(=O)NCCCn1ccnc1 (stereo not drawn)	Myeloid diff 2 active | Myeloid diff inactive | GFP autofluor inactive
COc1cc2oc3cc(C#Cc4ccc(N)cc4)ccc3c(=O)c2cc1OC	none
CS(=O)(=O)c1ccc2nc(NC(=O)Cc3ccccc3)sc2c1	none
O=c1c(=Nc2ccccc2O)c(=O)c2ccccc12	Myeloid diff 2 active | Myeloid diff inactive | GFP autofluor inactive
CCn1c(/C=C/N(C(C)=O)c2ccccc2)[n+](CC)c2ccc(Cl)cc21	none
CC(C)(C)NNC(=S)Nc1ccc(S(=O)(=O)N2CCOCC2)cc1	none | Myeloid diff inactive | GFP autofluor inactive
Cc1ccccc1C(=O)Nc1cccc(NC(=S)NC(=O)c2cccs2)c1	none
N#Cc1ccc(-c2ccc(F)cc2)nc1SCC(=O)Nc1sc2c(c1C#N)CCC2	none | Myeloid diff inactive | GFP autofluor inactive
COCCNC(=O)CCc1nnc2ccc(N3CCC(C)CC3)nn12	none
CS(=O)(=O)NCCSCc1ccco1	none | Myeloid diff inactive | GFP autofluor inactive
CCOC(=O)Cc1csc(NC(=O)Cc2ccccc2[N+](=O)[O-])n1	none
O=C(CCC(=O)N1CCN(S(=O)(=O)c2ccccc2)CC1)c1ccc(Br)cc1	none
CC(=O)Nc1ccccc1C(=O)C(=O)Nc1cccc(C(=O)NCC2CCCO2)c1 (stereo not drawn)	none
C[C@H](CO)N1C[C@H](C)[C@H](CN(C)Cc2ccncc2)Oc2cc(-c3ccccc3F)ccc2S1(=O)=O	none (no result: cardiac RTF act, RTF Ca sens inh) | Myeloid diff inactive | GFP autofluor inactive
C[C@H](CO)N1C[C@H](C)[C@@H](CN(C)Cc2cccnc2)Oc2cc(-c3cccnc3)ccc2S1(=O)=O	none (no result: cardiac RTF act, RTF Ca sens inh)
CC1(C(=O)NC2CCCCC2)CCC(=O)N1Cc1cccs1 (stereo not drawn)	none | Myeloid diff inactive | GFP autofluor inactive
O=C(CSc1nnnn1-c1ccc(Cl)cc1)Nc1cccnc1Cl	none
Cc1ccc(-c2nc(SCC(=O)NCC3CCCO3)c(-c3ccc(C)cc3)[nH]2)cc1 (stereo not drawn)	none | Myeloid diff inactive | GFP autofluor inactive
Cc1nn(CC(=O)NCc2ccccc2Cl)c(C)c1[N+](=O)[O-]	Myeloid diff 2 active | Myeloid diff inactive | GFP autofluor inactive
Cc1coc2cc3oc(=O)ccc3cc12	none
Nc1ccc2nn(-c3ccccc3)nc2c1	none | Myeloid diff inactive | GFP autofluor inactive
COc1cccc(CNC(=O)CCC2CCCN(C(=O)c3ccc(C)nc3)C2)c1 (stereo not drawn)	Myeloid diff 2 active | Myeloid diff inactive | GFP autofluor inactive
O=C(NC(=S)N1CCN(c2ccc(O)cc2)CC1)c1cccs1	none
COc1cccc(OC)c1C(=O)Nc1nc2ccc(S(C)(=O)=O)cc2s1	Myeloid diff 2 active | Myeloid diff inactive | GFP autofluor inactive
Cn1c(=O)c2cc(S(=O)(=O)NCCC(=O)NCC3CCCO3)ccc2n(C)c1=O (stereo not drawn)	none
CCOc1cc(/C=N/Nc2nc(-c3cccs3)c(NC(C)=O)s2)ccc1O	none
CC(Oc1cccc(Br)c1)C(=O)NNC(=O)c1ccccn1 (stereo not drawn)	Myeloid diff 2 active | Myeloid diff inactive | GFP autofluor inactive
CCC(=O)Nc1ccc(NCc2cccs2)cc1	none
CCN(C[C@H]1N[C@@](Cc2ccccc2)(C(=O)OC)[C@H]2C(=O)N(Cc3ccccc3)C(=O)[C@@H]12)C(=O)Nc1ccc(Cl)cc1	none

Compound activity as filed in PubChem BioAssay.
